Reference: PubChem BioAssay (NCI)
The panel holds about 83,000 compounds, 20% with a hit somewhere; the sample as a whole holds those more often.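 48-hour exposure, single concentration, 96-well plates; percent growth endpoint where 0 means no net growth. Active: below 10.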 The source made the active and inactive calls.

Each molecule was assayed on UACC-257 melanoma (assay: NCI-60 one-dose screen, 48 h (100 = growth as untreated, 0 = no growth, -100 = all killed)). Details: 10 µM unless noted.

Q: CCOC(=O)C(=Cc1c(-c2ccccc2)[nH]c2ccccc12)C(=O)OCC was tested. Which growth did it give?
A: 44.3% (inactive)

Q: With COc1ccc(C2=NN(c3ccc(S(N)(=O)=O)cc3)C(c3ccc(Cl)cc3)C2)c(O)c1 (centres undefined) as the molecule, how does the growth read?
A: 57.3% (inactive)

Q: CCOC(=O)C1=C(C)n2nc(CC#N)c(C#N)c2NC1c1ccc(Cl)cc1 (centres undefined) was tested. Which growth did it give?
A: 114% (inactive)

Q: How did the growth turn out when CCOC(=O)c1sc(/N=C2\NC(=O)/C(=C/c3ccc(N4CCN(C)CC4)cc3)S2)nc1C was run?
A: 110% (inactive)

Q: CC(C)NS(=O)(=O)c1cccc(-c2ccc3c(=O)n(CCCN)c4c(c3c2)C(=O)c2ccccc2-4)c1 was tested. Which growth did it give?
A: 110% (inactive)

Q: For COc1cc2nc3c(=O)n(CCN(C)C)cnn3c(=O)c2cc1OC, which growth is on record?
A: 107% (inactive)

Q: Which growth does the source give for COc1ccc(/C(=N\O)c2cc(C)c(OC)c(C)c2)cc1O here?
A: 70% (inactive)

Q: For COc1cc(C2=NN(c3ccccc3)C(c3cccc(Nc4ccnc5cc(C(F)(F)F)ccc45)c3)C2)cc(OC)c1OC (centres undefined), which growth is on record?
A: 97.3% (inactive)

Q: How did the growth turn out when Nc1c(C(=O)Nc2ccccn2)sc2nc3c(cc12)CCCC3 was run?
A: 67.8% (inactive)

Q: COc1ccc(-c2cc(-c3nnc(SCC(=O)Nc4ccc(C(C)=O)cc4)o3)c3ccccc3n2)cc1 was tested. Which growth did it give?
A: 68.3% (inactive)

Q: Which growth does the source give for Nc1c(C(=O)Nc2ccccn2)sc2nc3c(cc12)CCCCC3 here?
A: 72.5% (inactive)

Q: With Sc1cccc2cccnc12 as the molecule, how does the growth read?
A: 24.3% (inactive)

Q: How did the growth turn out when C=CCn1c(SCC(=O)Nc2ccc(C(=O)/C=C/c3cc(OC)c(OC)c(OC)c3)cc2)nnc1-c1ccc(Cl)cc1 was run?
A: 51.3% (inactive)

Q: O=C(/C(=C\c1c(-c2ccccc2)[nH]c2ccccc12)S(=O)(=O)c1ccccc1)c1ccccc1 was tested. Which growth did it give?
A: 32.3% (inactive)

Q: For COc1ccc2[nH]c(=O)c(/C=C/C(=O)/C=C/c3ccc(O)c(OC)c3)cc2c1, which growth is on record?
A: 40.3% (inactive)

Q: COc1cc(-c2cn(-c3ccc(Cl)c(Cl)c3)c(=O)[nH]2)cc(OC)c1OC was tested. Which growth did it give?
A: 87.4% (inactive)

Q: How did the growth turn out when Cc1cc(C)c2nc(Nc3nc(C)c(C)c(=O)[nH]3)nc(C)c2c1 was run?
A: 14.1% (inactive)

Q: How did the growth turn out when COc1ccc2cc(/C=C3\N=C(c4cc(OC)c(OC)c(OC)c4)OC3=O)c(OC)nc2c1 was run?
A: 95.5% (inactive)

Q: How did the growth turn out when COC(=O)/C=C1\SC(=Nc2cccc(OC)c2)N(CCc2c[nH]c3ccccc23)C1=O was run?
A: 61.7% (inactive)

Q: How did the growth turn out when O=C1Nc2ccc(Br)cc2/C1=N\N=C/c1cn(Cc2ccccc2)c2ccccc12 was run?
A: 109% (inactive)

Q: Which growth does the source give for COc1cc(-c2nn(-c3ccc(Br)cc3)cc2CO)ccc1O here?
A: 90.7% (inactive)

Q: For CCCCc1ccc(N=Nc2ccc(OCC[N+](C)(C)C)cc2)cc1, which growth is on record?
A: 71.4% (inactive)

Q: How did the growth turn out when CCN1CCN(c2ccc(NC(=O)Nc3nc4ccc(-c5ccccc5OC)cc4s3)cc2)CC1 was run?
A: -71.9% (active)

Q: How did the growth turn out when C=C(C)[C@@H]1CC[C@]2(C(=O)O)CC[C@]3(C)[C@H](CC[C@@H]4[C@@]5(C)C[C@@H](CC#Cc6ccccc6C)C(=O)C(C)(C)[C@@H]5CC[C@]43C)[C@@H]12 was run?
A: 39.9% (inactive)

Q: CCSc1ccc(C2C(Br)C(=O)N2c2cc(OC)c(OC)c(OC)c2)cc1 (centres undefined) was tested. Which growth did it give?
A: 45.2% (inactive)

Q: How did the growth turn out when CCCCc1nc(Cl)c(C2CC(c3ccc(Cl)cc3)=NN2c2cc(Cl)cc(Cl)c2)[nH]1 (centres undefined) was run?
A: 94.8% (inactive)

Q: With C=C(C)[C@@H]1CC[C@]2(C(=O)OCCOCCOCC[P+](c3ccccc3)(c3ccccc3)c3ccccc3)CC[C@]3(C)[C@H](CC[C@@H]4[C@@]5(C)CC[C@H](C)C(C)(C)[C@@H]5CC[C@]43C)[C@@H]12 as the molecule, how does the growth read?
A: -88.1% (active)

Q: O=C1[C@@H](OS(=O)(=O)CC(F)(F)F)[C@H](c2ccc(F)cn2)N1c1cc2c3ccccc3ccc2c2ccccc12 was tested. Which growth did it give?
A: 79% (inactive)

Q: With CCOC(=O)c1c(C)nc2c(c1N)/C(=C/c1cccs1)C(=O)N2Cc1ccccc1 as the molecule, how does the growth read?
A: 74% (inactive)

Q: C=CCn1c(SCC(=O)Nc2ccc(C(=O)/C=C/c3ccc(Cl)cc3)cc2)nnc1-c1cc(OC)c(OC)c(OC)c1 was tested. Which growth did it give?
A: 95.8% (inactive)

Q: How did the growth turn out when O=C1NN(c2ccccc2)C(c2ccc3c(c2)OCO3)N2CCC[C@@H]12 (some centres undefined) was run?
A: 99.2% (inactive)

Q: With Cc1cnc(SCc2ccc(Cl)cc2Cl)nc1Nc1ccc(Cl)c(Cl)c1 as the molecule, how does the growth read?
A: 91.4% (inactive)

Q: For O=C(O)c1cn(C2CC2)c2cc(N3CCN(C(=O)CSc4nnc(-c5ccc(Cl)cc5)n4-c4ccccc4)CC3)c(F)cc2c1=O, which growth is on record?
A: 96.4% (inactive)

Q: Which growth does the source give for N#Cc1ccc(C2C3=C(CCCC3=O)OC3=C2C(=O)c2ccccc2C3=O)cc1 (centres undefined) here?
A: 52.3% (inactive)
